# According to PubChem BioAssay AID588458 (Sanford-Burnham Center for Chemical Genomics, 2011):
# Several values for one entry are separate records, joined by “and”; a condition that tells them apart may be missing. Identical values can stand only once. The campaign covered roughly 360,000 compounds. About 3,000 (0.83%) were called active. Rule as the data show it: active = inhibition above about 50%; inactive = the rest. The full list was thinned out, with actives kept by preference. Some compounds were tested as several samples or in several runs, with calls that do not always agree.
# Molecular target: DNA (cytosine-5)-methyltransferase 1 (Homo sapiens) (UniProt P26358)
# Assay: human DNMT1 methyltransferase inhibitors, primary screen, biochemical, molecular beacon, fluorescence, HinP1I cleavage, uHTS (AID 588458)
# Conditions: at 10 µM, stronger effect = higher value
# Sequence of DNA (cytosine-5)-methyltransferase 1 (Homo sapiens) (P26358 504-1616 limits assumed): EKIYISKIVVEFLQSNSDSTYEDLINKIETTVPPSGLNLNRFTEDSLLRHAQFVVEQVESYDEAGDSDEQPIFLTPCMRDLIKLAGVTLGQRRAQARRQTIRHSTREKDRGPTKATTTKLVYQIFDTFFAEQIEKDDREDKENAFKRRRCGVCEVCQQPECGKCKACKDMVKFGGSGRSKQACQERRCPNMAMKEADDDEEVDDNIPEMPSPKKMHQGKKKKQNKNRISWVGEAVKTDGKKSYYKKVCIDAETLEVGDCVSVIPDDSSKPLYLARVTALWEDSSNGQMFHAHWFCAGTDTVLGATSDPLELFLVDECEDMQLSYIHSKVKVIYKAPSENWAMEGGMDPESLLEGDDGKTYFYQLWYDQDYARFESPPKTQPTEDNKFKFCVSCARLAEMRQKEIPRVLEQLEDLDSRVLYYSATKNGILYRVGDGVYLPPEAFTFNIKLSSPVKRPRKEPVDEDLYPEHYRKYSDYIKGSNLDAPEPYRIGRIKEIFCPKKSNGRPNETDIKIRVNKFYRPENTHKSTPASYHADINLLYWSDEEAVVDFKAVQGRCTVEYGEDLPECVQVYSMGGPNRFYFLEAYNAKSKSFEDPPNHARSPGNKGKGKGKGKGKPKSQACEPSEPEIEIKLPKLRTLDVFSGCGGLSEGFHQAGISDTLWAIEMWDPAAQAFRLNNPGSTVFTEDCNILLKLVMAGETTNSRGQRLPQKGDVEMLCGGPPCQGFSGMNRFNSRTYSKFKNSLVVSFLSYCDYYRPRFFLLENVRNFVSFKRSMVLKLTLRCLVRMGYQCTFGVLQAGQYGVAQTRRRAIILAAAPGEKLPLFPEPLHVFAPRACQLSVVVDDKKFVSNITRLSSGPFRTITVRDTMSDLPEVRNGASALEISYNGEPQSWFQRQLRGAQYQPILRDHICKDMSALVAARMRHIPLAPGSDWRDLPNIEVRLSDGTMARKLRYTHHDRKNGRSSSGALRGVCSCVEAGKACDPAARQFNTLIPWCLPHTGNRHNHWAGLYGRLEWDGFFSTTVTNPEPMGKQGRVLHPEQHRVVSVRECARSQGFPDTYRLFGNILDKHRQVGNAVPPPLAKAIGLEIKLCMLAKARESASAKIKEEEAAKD
row,Compound,inhibition (reported as % activation of signal)
1,Cc1ccc(-c2cc(C(=O)NCc3cn(C)nc3C)c3cc(Br)ccc3n2)cc1,54.2% (active)
2,O=c1[nH][nH]c(C(F)(F)F)c1C=NCc1ccccc1Cl,-3.13% (inactive)
3,COc1ccc(C(CC(=O)Nc2ccc(C)cc2)NC(=O)C(F)(F)F)cc1 (configuration not stated),1.22% (inactive)
4,O=C1COc2ccc(NC(=O)N3CCN(c4ccc(F)cc4)CC3)cc2N1,-6.06% (inactive)
5,O=C(COC(=O)Cc1ccc(Cl)cc1Cl)NCc1ccco1,-2.23% (inactive)
6,CC(=O)Nc1ccc(S(=O)(=O)Nc2cc(C)cn(Cc3ccc(C)cc3)c2=O)cc1,-4.47% (inactive)
7,CC(=O)Nc1ccccc1Sc1ccc2c3c(cccc13)C(=O)N(c1ccc(C)cc1)C2=O,73.9% (active)
8,CNc1cc(-c2c(OC)cccc2OC)ncn1,5.78% (inactive)
9,COc1ccc(NC(=O)COC(=O)c2ccncc2)c(OC)c1,7.14% (inactive)
10,O=C(NNc1c2ccccc2nc2ccccc12)c1cc2ccccc2cc1O,-19.2% (inactive)
11,CS(=O)(=O)N(CC(=O)N1CCN(c2ccc(F)cc2)CC1)C1CCCCC1,0.1% (inactive)
12,Cc1ccc2cc(C)c(N3CCC(C)CC3)nc2c1,80.8% (active)
13,O=C(NCCN1C(=O)S/C(=C\c2cccnc2)C1=O)c1cccc(OC(F)F)c1,-3.23% (inactive)
14,CCS(=O)(=O)C1=NSC2=NC(=O)/C(=C\c3ccc(OS(=O)(=O)c4ccccc4)cc3)C(=N)N21,-8.29% (inactive)
15,N#Cc1c(C(F)(F)F)cc(-c2cccs2)nc1N1CCCCC1,-1.64% (inactive)
16,COc1ccccc1-n1nnnc1S(=O)(=O)Cc1ccc(Cl)cc1,22% (inactive)
17,CC(C)Oc1ccc(S(=O)(=O)N2CCOCC2)cc1NC(=O)C1CCCC1,4.21% (inactive)
18,COC(=O)CCCCC1=CCC2C(=O)C=C(O)C2C1 (configuration not stated),92.7% (active)
19,CC1CN(C(=O)c2cccc(NS(=O)(=O)c3ccc(Br)cc3)c2)CC(C)O1 (configuration not stated),6.97% (inactive)
20,O=C(NNC(=O)c1ccc(Cl)nc1)c1ccc(Br)cc1,5.15% (inactive)
21,NC(=O)COC(=O)c1ccc2c(c1)C(=O)N(Cc1ccco1)C2=O,1.59% (inactive)
22,CC(=O)Nc1cccc(C(=O)OCC(=O)Nc2nnc(-c3ccccc3)o2)c1,1.02% (inactive)

row,Compound,inhibition (reported as % activation of signal)
1,CO/N=C/c1ccc(N2CCN(C(=O)c3cccc(Cl)c3)CC2)c([N+](=O)[O-])c1,-5.17% (inactive)
2,O=C(NNC(=O)c1cc(-c2ccccc2Cl)nc2ccccc12)c1csc(N2CCOCC2)n1,1.75% (inactive)
3,COc1cc(-c2nnc(NC(=O)CS(=O)(=O)c3ccc(Cl)cc3)o2)cc(OC)c1OC,64.7% (active)
4,O=C1/C(=C\c2ccc([N+](=O)[O-])cc2)CS(=O)(=O)C/C1=C/c1ccc([N+](=O)[O-])cc1,101% (active)
5,C=CCn1c(=NC(=O)c2cccs2)sc2cc(NC(C)=O)ccc21,27% (inactive)
6,CCN1CC=C2C(C#N)=C(N)C(C#N)(C#N)[C@H](c3ccoc3)[C@H]2C1,0.41% (inactive)
7,CN(CCOc1ccccc1)C(=O)c1cc(-c2ccco2)nc2ccccc12,72.3% (active)
8,O=C(OCCO)c1cc(Cl)c(C(=O)OCCO)cc1Cl,-0.85% (inactive)
9,CCc1ccc(OC2(C)CCN(CCOc3ccc(C)cc3)C2)cc1 (configuration not stated),1.94% (inactive)
10,O=C(COC(=O)CNS(=O)(=O)c1ccc(F)c(F)c1F)NC1CCCC1,1.29% (inactive)
11,CC(C)C(=O)Nc1ccc2c(c1)oc1ccccc12,-5.97% (inactive)
12,Cc1nnc(N(Cc2ccco2)C(=O)c2ccno2)s1,-1.27% (inactive)
13,Cc1cn([C@H]2C[C@H](O)[C@@H](/C=C/C(=O)NCCCc3ccccc3)O2)c(=O)[nH]c1=O,1% (inactive)
14,O=C(NNS(=O)(=O)c1ccccc1C(F)(F)F)c1cc2ncc(C(F)(F)F)cc2s1,5.47% (inactive)
15,CC1(C)Cc2nc3sc4c(SCC(=O)NC(c5ccccc5)c5ccccc5)ncnc4c3cc2CO1,50% (active)
16,O=C(COc1ccc(Cl)cc1)Nc1ccccc1CO,0.96% (inactive)
17,O=C(Nc1nccs1)C1CCN(S(=O)(=O)c2ccc(Cl)c(C(F)(F)F)c2)CC1,-0.42% (inactive)
18,CC(C)(C)NC(=O)CSc1nnc(NC(=O)CCc2ccccc2)s1,-0.32% (inactive)
19,CCC(=O)N1CCCC1(C)C(=O)Nc1ccc2c(c1)CCN2C(C)=O (configuration not stated),-1.12% (inactive)
20,CCC(C)OC(=O)C(C)Oc1ccc(-c2ccccc2)cc1 (configuration not stated),-3.17% (inactive)
21,Cc1ccc2cc(C)c(N3CCN(c4ccc(F)cc4)CC3)nc2c1,2.96% (inactive)
22,COC(=O)c1ccc(COc2ccc(/C=C/C(=O)c3ccc(OC)c(CSCC(=O)O)c3)cc2OC)cc1,11.9% (inactive)

row,Compound,inhibition (reported as % activation of signal)
1,CCCn1nc(C(=O)OCc2nc(N)nc(Nc3ccccc3C)n2)c2ccccc2c1=O,-3.44% (inactive)
2,CCOc1ccc(-n2cnnn2)cc1S(=O)(=O)N1CCC(C)CC1C (configuration not stated),4.44% (inactive)
3,COc1cccc(NC(=O)CN(C)C(=O)c2cc(C3CC3)nn2-c2ccccc2)c1,-5.25% (inactive)
4,CCC(=O)Nc1ccc(C(=O)NNC(=O)c2ccc(Cl)cc2)cc1,-1.31% (inactive)
5,CO/N=C(\C(=O)N[C@@H]1C(=O)N2C(C(=O)O)=C(COC(C)=O)CS[C@H]12)c1csc(N)n1 (stereo in doubt),20.2% (inactive) and 7.93% (inactive) and 65.2% (active)
6,COc1ccccc1NC(=O)C(CC(=O)O)Cc1cc(C)cc(C)c1 (configuration not stated),7.02% (inactive)
7,CCN(C(=O)CSc1nc(N)cc(=O)[nH]1)C1CCS(=O)(=O)C1 (configuration not stated),84.1% (active)
8,CC(Oc1ccc(Cl)cc1Cl)C(=O)/C=C/N(C)C (configuration not stated),1.08% (inactive)
9,CN(Cc1cc2cc(F)ccc2[nH]1)Cc1nc(-c2cnccn2)no1,0.73% (inactive)
10,Nc1nnn(CC(=O)N/N=C/c2ccccc2)n1,0.13% (inactive)
11,CCOC(=O)c1sc(N(Cc2ccccc2)C(=O)CN2C(=O)CN(C)C2=O)nc1C,-3.6% (inactive)
12,O=C(/C=C/c1cnc2ccccc2n1)NC1CCCCCC1,-5.96% (inactive)
13,CC(=O)c1ccc(Nc2nc(C(N)c3ccccc3Cl)cs2)cc1 (configuration not stated),-17.7% (inactive)
14,Cc1cc(O)c(Sc2ccccc2)c(=O)o1,4.53% (inactive)
15,Cc1cc2nc(-c3ccco3)c(Cc3cccc(F)c3)n2c(C)c1Br,56.4% (active)
16,O=C(Nc1nnc(C2COc3ccccc3O2)o1)c1ccc(F)cc1 (configuration not stated),2.41% (inactive)
17,CS(=O)(=O)c1ccc2c(c1)SC1=NC(=O)/C(=C/c3ccco3)C(=N)N12,74.4% (active)
18,CCOC(=O)N1CC=C2C(C#N)=C(N)C(C#N)(C#N)[C@H](c3cccs3)[C@H]2C1,70.4% (active)
19,COc1cccc(C(=O)Nc2ccc3nc4n(c(=O)c3c2)CCCCC4)c1,3.72% (inactive)
20,CCOC(=O)/C(C#N)=C/c1ccc(OCC(=O)Nc2ccccc2)c(OC)c1,59.5% (active)
21,CCc1c(C)c2c(C)[nH]nc2oc1=O,-3.15% (inactive)
22,Cc1ccc(C(=O)O)cc1-c1ccc(/C=C2\SC(=O)N(CC(=O)Nc3ccc4c(c3)OCO4)C2=O)o1,12.5% (inactive)

row,Compound,inhibition (reported as % activation of signal)
1,O=C1CC(Cc2ccc(Cl)cc2)C(=O)N1c1cc(Cl)ccn1 (configuration not stated),1.99% (inactive)
2,OCC[C@H]1C[C@H](O)[C@@H](O)[C@]2(CCCCO2)O1,5.49% (inactive)
3,CCCCn1nnnc1C(c1cccc(OC)c1OC)N1CCN(C/C=C/c2ccccc2)CC1 (configuration not stated),-2.12% (inactive)
4,Cc1ccccc1CN1C[C@@H]2C[C@@H](c3cn(C)nc3-c3ccccc3)N3CCC[C@@]23C1=O,-7.15% (inactive)
5,Cc1ccc(C(=O)NNC(=O)CSc2nnc3ccccn23)cc1,-3.3% (inactive)
6,Cc1cc2nc(-c3ccc(Cl)cc3)c(Cc3cccc(F)c3)n2c(C)c1Br,37.2% (inactive)
7,O=C(NCc1ccco1)c1cnn2c(C(F)(F)F)cc(-c3ccco3)nc12,-0.51% (inactive)
8,O=C(Nc1ccc(C(=O)NCc2ccccc2Cl)cc1)C1=CSCCO1,-10.3% (inactive)
9,CC1CCN(C(=O)C2CCN(S(=O)(=O)N3CCC4(CC3)OCCO4)CC2)CC1,1.13% (inactive)
10,CC1CCCN(Cc2nc3c(c(=O)n(C)c(=O)n3C)n2CC(=O)c2ccccc2)C1 (configuration not stated),-2.35% (inactive)
11,O=C(NNc1ccccn1)c1ccc(Cl)nc1,80.7% (active)
12,CN(CCOc1ccccc1)C(=O)c1cc(COc2c(F)cccc2F)on1,1.59% (inactive)
13,Cc1ccccc1CSCC(=O)NC(=O)NC(C)(C)C,-1.56% (inactive)
14,N#CC(C#N)=CN=c1ccn(Cc2ccc(Cl)cc2Cl)cc1,-4.93% (inactive)
15,COc1ccc(S(=O)(=O)N2CCOC2CNC(=O)C(=O)NCc2ccncc2)cc1OC (configuration not stated),-1.09% (inactive)
16,O=C(N/N=C/c1cccc(OC(=O)c2ccc([N+](=O)[O-])cc2)c1)c1cccnc1,2.43% (inactive)
17,CC(C)(C)NC(=O)CSC(=Nc1ccccc1F)NC#N,52.8% (active)
18,O=C(COc1ccc([N+](=O)[O-])cc1)Nc1cccc(C(=O)Nc2ccccc2C(=O)O)c1,-0.08% (inactive)
19,COc1ccc(C2=NOC(C(=O)NCc3ccco3)C2)cc1OC (configuration not stated),1.36% (inactive)
20,CC1CCC(C(C)C)C(=O)/C1=C\c1ccc(NC(=O)CCC(=O)O)cc1 (configuration not stated),0.83% (inactive)
21,Cc1cccc(C(=O)N2CCC(c3nc4ccccc4s3)CC2)c1,-3.99% (inactive)
